The whole screen tested about 2,400 compounds, of which about 1,400 (58%) were called active. So high a share suggests a set chosen from earlier hits. Some of the results follow. Values without a mark were called inactive.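 How the source made its calls: active means inhibition of 30% or more at any tested dose; inconclusive means primary hits over the limit that were never retested; inactive means the rest.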

A short description of this assay: ADP Hunter readout inhibition without MgcRacGAP – biochemical, coupled enzyme counter-screen, artefact control for MgcRacGAP inhibitor project, dose response (AID 624351).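 Further: signal is the ADP detection kit reading of free GDP without any GAP enzyme.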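 On inhibition: 0% = median positive control wells and 100% = median negative control wells.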 As to conditions: fluorescence, no MgcRacGAP; series mostly up to 80 µM; inhibition: at the top concentration. (In general: The purpose of a counterscreen is to sort out artefacts and off-target activity.)
The inhibition is the relative decrease from the control value, in per cent. On to `Cc1cccc(-n2nc3c(c2NC(=O)c2ccco2)CSC3)c1C`, for which the “inhibition” value was 0.97%. For the compound `CCc1cc(/C(Cc2ccccn2)=N\O)c(O)cc1O`, the half-maximal inhibitory concentration (IC50) is 32.1 µM (active). `COc1nc(N)nc(NC(=O)c2cccs2)c1N=O`: the “inhibition” value is 2.46%. Turning to `Nc1ccc(N2CCN(c3ccc(F)cc3)CC2)cc1`, the IC50 is 19.9 µM (active).

With `N#C/C(=C/c1ccc(N2CCOCC2)o1)c1nc2ccccc2[nH]1`, the IC50 was 38.6 µM (active). In the case of `O=C(CC(c1ccccc1)c1ccccc1)Nc1ccc(O)cc1`, the IC50 is 56.5 µM (active).

With `CCOCCCNC(=O)CN1CCN(c2ccc(F)cc2)CC1`, the “inhibition” value is 3.62%. As for `O=C(Oc1ccc2c(c1)OCO2)c1ccncc1`, the “inhibition” value was 20%. Turning to `COc1ccc2c(c1)Sc1ccccc1N2`, the IC50 was 34.1 µM (active). Turning to `Cc1cc(N)c2cc(NC(=O)/C=C/c3ccccc3Cl)ccc2n1`, the “inhibition” value is 16.5%. With `COc1cc(/C=C(\C#N)c2nc3ccccc3[nH]2)ccc1O`, the IC50 was 14.8 µM (active). Turning to `O=C(Nc1ccc(C2=NCCN2)cc1)c1ccc(C(=O)Nc2ccc(C3=NCCN3)cc2)c(Cl)c1`, the “inhibition” value was 6.39%. The same measure, in the same setting: in the case of `CNc1c2cccc(C)c2nc2c(C(=O)NCCN(C)C)cccc12` it was 19.5%; in that of `CCN1CCN(CCOc2cccc(Oc3ccccc3)c2)CC1`, 21.4%. With `COc1cccc2c1C(=O)c1c(O)c3c(c(O)c1C2=O)C[C@@](O)(C(=O)CO)C[C@@H]3OC1CC(N)C(O)C(C)O1` (stereo partly specified), the “inhibition” value was 10.3%. As to `Oc1ccc(/C=N/Nc2ccnc3cc(Cl)ccc23)cc1O`, the 50% inhibitory concentration (IC50) was 40.3 µM (active).

`Oc1ccc(N2CCN(c3ccnc4cc(Cl)ccc34)CC2)cc1`: the 50% inhibitory concentration (IC50) was 53.3 µM (active). As for `CC(=O)Nc1ccc(Oc2nc(-c3ccccn3)nc3ccccc23)cc1`, the IC50 was 26.7 µM (active).

With `O=C(c1cccnc1)N1CCN(Cc2cccc(Br)c2)CC1`, the “inhibition” value is 0.22%.

As usually defined, the IC50 is the concentration that gives 50% inhibition.

As to `O=c1c2cc(F)ccc2sn1-c1ccccc1Cl`, the “inhibition” value is 29.1%.

`COc1ccc(NC(=O)Cn2nnc(C(=O)NCc3cccs3)c2N)cc1Cl`: the “inhibition” value is 2.52%.

Take `CCN(CC)c1ccc(NC(=O)C2CCCC2)cc1`: the IC50 is 76.8 µM (active). Still for that read-out and setting: in the case of `COc1cc(/C=N/NC(=O)/C(=C/c2ccccc2)CCO)ccc1O` it was 45.8 µM (active). In the case of `Cn1c(-c2cccc([N+](=O)[O-])c2)cnc1NCc1cccc([N+](=O)[O-])c1`, the “inhibition” value is 22.6%.

In the case of `COc1cc(/C=N/N=C2/C(=O)Nc3ccccc32)cc(OC)c1O`, the IC50 is 59.2 µM (active). For `CN1C=CC=C/C1=C(\C#N)c1nc2ccccc2[nH]1`, the IC50 is 52.5 µM (active).

`CC(C)C(=O)Nc1ccc(Nc2ccccc2)cc1`: the IC50 is 52.3 µM (active).

Turning to `C/C(CC(=O)Nc1ccc(N(C)C)cc1)=N\NC(=O)c1ccc(F)cc1`, the IC50 is 46.5 µM (active).

As for `COc1cc(/C=C/C(=O)OC(C)C(=O)Nc2c(C)n(C)n(-c3ccccc3)c2=O)ccc1O` (stereo unspecified), the IC50 was 45.4 µM (active). The same measure, in the same setting: in the case of `CCOc1cc(/C=C(\C#N)C(=O)NCC2CCCO2)ccc1O` (stereo unspecified) it was 49.7 µM (active); in that of `Oc1ccc(-c2nccs2)cc1`, 31.4 µM (active); in that of `Nc1ccc(N2CCN(c3cccc(Cl)c3)CC2)cc1`, 18.6 µM (active). `O=[N+]([O-])c1cccc(SSc2cccc([N+](=O)[O-])c2)c1`: the “inhibition” value was 5.1%. In the case of `COc1cc(C)c(N)cc1C(C)C`, the IC50 was 34.2 µM (active).

On to `COc1cc(/C=N/NC(=O)c2cccc([N+](=O)[O-])c2)ccc1O`, for which the IC50 was 35.9 µM (active).

Regarding `COc1ccc(CN2CCN(CCSc3ccc(C)cc3)CC2)c(OC)c1OC`, the “inhibition” value was 26.8%.

For `CS(=O)(=O)c1ccc2c(c1)sc1nc(=O)c(/C=C3/C=CC(=O)C(O)=C3)c(N)n12`, the IC50 is 60.1 µM (active). Still for that read-out and setting: in the case of `O=C1C(Nc2ccc(O)cc2)=C/C(=N/S(=O)(=O)c2cccs2)c2ccccc21` it was 50.8 µM (active). With `Clc1cccc(-c2ccc(C=Nc3ccc(N4CCOCC4)cc3)o2)c1Cl`, the IC50 was 14.8 µM (active). For the compound `Cc1ccc(/C=C2/C(=O)c3ccc(C(=O)O)cc3C2=O)o1`, the “inhibition” value was -2.01%. For `CCN(CC)c1ccc(S(=O)(=O)N2CCOCC2)cc1NC(=O)CN1CCN(Cc2ccccc2)CC1`, the “inhibition” value is 21.5%. With `O=C1NC(=S)S/C1=C\C=C\c1ccc([N+](=O)[O-])o1`, the “inhibition” value is 6.48%. Turning to `O=C1CCCC/C1=C\Nc1ccc(O)cc1`, the concentration for half-maximal inhibition (IC50) is 13.3 µM (active). Regarding `O=c1c(-c2ccccc2)c[nH]n1-c1cccc([N+](=O)[O-])c1`, the IC50 is 41.6 µM (active). Same read-out and setting: in the case of `COc1cccc(CNc2ccc(N3CCCCC3)cc2)c1OC` it was 4.01 µM (active).

Turning to `CCN(CC)c1ccc(/C=N/NC(=O)OC)c(O)c1`, the 50% inhibitory concentration (IC50) was 62.6 µM (active). Still for that read-out and setting: in the case of `O=c1cc(-c2ccc(O)c(O)c2)oc2cc(O)c([C@@H]3O[C@H](CO)[C@@H](O)[C@H](O)[C@H]3O)c(O)c12` it was 59 µM (active). `COc1cc(C=c2c3ccccc3n3c2cc(-c2ccccc2)[n+]3C)cc(OC)c1OC`: the “inhibition” value is 2.94%. For `COc1cc(OC)c(C2Nc3cccc4cccc(c34)N2)c(OC)c1`, the inhibition is -13.7% [at 5 µM]. `OC1CCN(C(=S)Nc2ccc(Nc3ccccc3)cc2)CC1`: the 50% inhibitory concentration (IC50) was 36.5 µM (active). Turning to `CC[n+]1c(/C=C/N(C)c2ccccc2)oc2ccc(Cl)cc21`, the “inhibition” value is 9.46%. In the case of `Cc1[nH]c2ccccc2c1N=Nc1c(C)n(C)n(-c2ccccc2)c1=O`, the IC50 was 40.2 µM (active). Take `COc1cc(/C=C2\SC(N)=NC2=O)ccc1O`: the IC50 is 16.4 µM (active). Still for that read-out and setting: in the case of `CCC(C)n1c(=S)[nH]c2c(sc3ccc([N+](=O)[O-])cc32)c1=O` (stereo unspecified) it was 58.8 µM (active). As for `COc1cc(CN2CCN(C(=O)c3cccc4ccccc34)CC2)cc(OC)c1OC`, the “inhibition” value was 10.6%. The same measure, in the same setting: in the case of `O=[N+]([O-])c1ccccc1OCCNCc1ccccc1` it was -0.42%.

Values taken from PubChem BioAssay AID624351 (Southern Research Specialized Biocontainment Screening …, 2012).
